RORgamma inh: inhibitors of mouse ROR gamma transcriptional activity; actives 5.4% (n = 310,000); P51450; Drosophila S2 Gal4-RORgamma UAS-luciferase reporter, 20 h; AID 2551; Potency, µM (highest dose often 53.6 µM), for inactives: top-dose activity change, negative = inhibition, most hits filed as inhibitors; also: potency is read from the fitted curve at half-maximal effect; nearly all actives have a fitted effect of over 60% in size
Target sequence (P51450 whole entry, looked up, the tested form may be a part): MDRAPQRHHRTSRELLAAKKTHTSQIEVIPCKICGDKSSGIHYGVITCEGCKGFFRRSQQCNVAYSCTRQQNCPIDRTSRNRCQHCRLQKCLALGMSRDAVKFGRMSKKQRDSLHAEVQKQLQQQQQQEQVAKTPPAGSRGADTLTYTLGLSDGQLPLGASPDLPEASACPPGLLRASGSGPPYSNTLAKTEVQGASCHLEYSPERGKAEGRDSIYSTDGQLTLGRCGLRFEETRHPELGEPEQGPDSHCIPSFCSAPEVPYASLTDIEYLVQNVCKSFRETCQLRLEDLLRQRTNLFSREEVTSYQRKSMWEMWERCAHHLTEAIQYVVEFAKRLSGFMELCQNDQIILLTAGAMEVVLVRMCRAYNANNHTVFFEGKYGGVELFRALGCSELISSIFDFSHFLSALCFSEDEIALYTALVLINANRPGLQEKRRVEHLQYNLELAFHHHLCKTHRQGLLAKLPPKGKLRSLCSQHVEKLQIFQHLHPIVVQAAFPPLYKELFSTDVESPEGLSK
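In this cell-based reporter format, copper sulfate (700 uM final) drives Gal4–ROR gamma fusion expression from a metallothionein promoter in Drosophila Schneider cells; compounds preincubated 1 hr, reporter read after 20 hr at ambient temperature.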
TDP1 cell noCPT: qHTS for Inhibitors of human tyrosyl-DNA phosphodiesterase 1 (TDP1): qHTS in cells in absence of CPT; DT40 Tdp1-/- hTDP1 cells, no CPT, ATP luminescence, 48 h; Potency, µM (doses to about 46.2 µM), without a hit: top-dose activity change, negative = growth inhibition, most hits filed as inhibitors; actives 15% (n = 420,000); also: potency is read from the fitted curve at half-maximal effect; nearly all actives have a fitted effect of over 55% in size
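Cells were dispensed at 400 per well, compounds added by pin tool, plates incubated ≥48 hr at 37 °C, then CellTiter-Glo added for 30 min at room temperature before luminescence reading. Line: DT40 Tdp1-/- complemented with hTDP1; camptothecin omitted.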
LDHA inh: inhibitors of human lactate dehydrogenase A; P00338; purified LDHA, NADH/diaphorase-resazurin fluorescence; hits give low values; activity change, % (values are at about 110 or 230 µM); actives 0.15% (n = 480,000); AID 1347041; in the data active = activity change below about -30%; inconclusive = mostly about -25% to -30%;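 also: plate controls were DMSO wells for no effect and wells without enzyme for full effect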
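Enzyme activity of human lactate dehydrogenase 5 (2 nM; 0.06 mM NADH, 0.2 mM pyruvate, 5 min, RT) is measured via a resazurin/diaphorase fluorescence readout of residual NADH.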
Gal4-VP16 FLuc: Gal4-VP16 reporter inhibition counter-screen. Drosophila S2 Gal4-VP16 UAS-luciferase, luminescence, 20 h. Potency, µM (top dose mostly 53.6 µM), for inactives: top-dose activity, negative = inhibition, most hits filed as inhibitors. actives 3.5% (n = 310,000). AID 2546;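 also: Gal4-VP16 expression switched on by copper sulfate through the metallothionein promoter; potency is read from the fitted curve at half-maximal effect; nearly all actives have a fitted effect of over 50% in size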
TDP1 cell CPT: growth inhibition of DT40 Tdp1-/-;hTDP1 cells with camptothecin (screen for TDP1 inhibitors); chicken DT40 Tdp1-/-;hTDP1 cells + 20 nM CPT, ATP luminescence, 48 h; actives 12% (n = 420,000); Potency, µM (top dose mostly 46.2 µM), inactives show at the top dose activity change, negative = growth inhibition, usual class: inhibitors; also: potency is read from the fitted curve at half-maximal effect; nearly all actives have a fitted effect of over 55% in size
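Chicken DT40 Tdp1-/- cells complemented with human TDP1, 400 cells/well, exposed to compounds plus 20 nM camptothecin for at least 48 h at 37 C; viability read as ATP content by CellTiter-Glo luminescence.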
IL-1B inflam inh: inflammasome signaling inhibition, IL-1 beta readout; actives 4.7% (n = 360,000); AID 743279; activity change, % at 57.5 µM; THP-1 LPS/ATP IL-1B secretion, AlphaLISA, 16 h; hits give low values; in the data active = activity change below about -50%; inconclusive = mostly about -30% to -49%
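THP-1 cells pretreated 1 hr with compounds (up to 57.5 uM final), then stimulated with LPS (250 ng/mL final) plus ATP (1.25 mM final); secreted IL-1B measured by AlphaLISA after 16 hr, decreased signal indicating inhibition.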
The depositor's hits bear a star; ? = inconclusive; nt = not tested or not shown. Compounds with a hit are over-represented: about 18% of the library has one in this group of screens. Unless noted, calls follow the shape of the dose curve; as a rule, active = well fitted curve in the direction sought with a large enough effect; inconclusive = small, poorly fitted or top-dose-only effect, or another doubt; inactive = no such curve, though single readings can be large; an effect the other way counts as inactive or inconclusive. Unless noted, % is scaled to controls: 0 for no effect and ±100 for the full control effect.

SMILES	RORgamma inh	TDP1 cell noCPT	LDHA inh	Gal4-VP16 FLuc	TDP1 cell CPT	IL-1B inflam inh
CC(=O)Nc1nonc1-c1nc2ccccc2n1Cc1ccccc1Br	nt	15µM*	4	nt	16µM*	nt
CCOc1cc(/C=C/c2ccc3ccccc3n2)ccc1O	nt	nt	17	nt	nt	nt
O=[N+]([O-])c1cccnc1N1CCC(c2cc(-c3cccc(C(F)(F)F)c3)n[nH]2)CC1	13µM*	?	-2	?	?	?
COC(=O)c1cc(OC(=O)c2cc3ccccc3cc2OC)cc(C(=O)OC)c1	nt	nt	-8	nt	nt	nt
COc1cccc(Oc2ccc(C(F)(F)F)cc2NC(=O)CN2C(=O)NC3(CCCC3)C2=O)c1	nt	?	-12	nt	15µM*	-30
CCOC(=O)N1CCN(C(=O)c2ccc3c(c2)N(CC)CCS3)CC1	-11%	?	-1	15%	?	-6
COc1cc(/C=N/N2C(=O)CSC2=S)ccc1O	3%	-24%	10	1%	-16%	0
Nc1ccc2nn(-c3ccccc3)nc2c1	-8%	-18%	20	29%	-4%	15
CN(CCc1noc(COc2ccc(F)cc2F)n1)C(=O)c1ccccc1C(F)(F)F	nt	nt	-8	nt	nt	nt
CC(C)OC(=O)c1cc2c(ccn2C)n1CC(=O)N(Cc1ccccc1)c1ccccc1	?	16µM*	-1	?	?	-64*
CCC1(C2CCN(Cc3cc4ccccc4o3)CC2)NC(=O)N(CC2COc3ccccc3O2)C1=O (stereo unspecified)	nt	21µM*	nt	nt	?	nt
Cc1cc(C)nc(N/N=C/c2ccccc2)n1	?	-11%	-1	17%	-19%	10
COC(=O)[C@@]12CCCCN1[C@H](c1ccc(SC3CCCCC3)cc1)[C@H]1C(=O)N(C)C(=O)[C@H]12	nt	16µM*	-2	nt	?	0
O=C(O)c1ccc(N2CCCCCC2)c(N2C(=O)c3ccccc3C2=O)c1	-27%	4%	-5	1%	4%	12
CC(O)CN(c1ccccc1)S(=O)(=O)c1cc(C(=O)O)cc2c1CCC2 (stereo unspecified)	nt	nt	3	nt	nt	nt
CC(NC(=O)CCCC(=O)O)C1CC2CCC1C2 (stereo unspecified)	nt	nt	-5	nt	nt	nt
CCOC(=O)C1CCN(S(=O)(=O)c2ccc3c(c2)CC(=O)N3C)CC1	-12%	-25%	19	8%	-28%	?
OCCN(CCO)c1ccc(C(c2ccccc2Cl)c2ccc(N(CCO)CCO)cc2Cl)c(Cl)c1	14µM*	18µM*	3	?	?	?
CC(C)(C)Nc1nc(Cl)nc(N(C#N)CN2C(=O)c3ccccc3S2(=O)=O)n1	10%	?	-3	6%	?	-101*
O=C(N/N=C/c1ccccc1[N+](=O)[O-])c1ccc2c(c1)OCCO2	3.5µM*	-18%	-8	7.1µM*	-23%	-18
CC(=O)NC(=S)Nc1ccc(NC(=S)NC(=O)c2cccs2)cc1	-2%	4%	-1	-6%	-6%	25
CC1CN(CCCCN)CC(C)O1 (stereo unspecified)	nt	nt	1	nt	nt	nt
CCCCCOc1ccc(/C=C/C(=O)c2ccc(O)cc2)cc1OC	nt	nt	12	nt	nt	nt
c1ccc2c(c1)CC1(CCCC1)n1nnnc1-2	0.71µM*	2%	0	5%	-11%	-4
CCN(C(=O)C(=O)c1c[nH]c2ccccc12)c1ccc(C)c(C)c1	nt	nt	5	nt	nt	nt
Cc1ccc(/C=C/c2nc3ccccc3c(=O)[nH]2)cc1	2.5µM*	?	-7	?	?	-11
